# Tested on: VDR:RXRa (NR concentration 270 nM, RXRa partner concentration 90 nM)
# Test: PBM binding z-score (relative to random genomic background probes); higher = stronger binding; sequences stand for … in GC…GCGATTGACAGCGTAGAATGAAGG
# Description: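 Protein-binding microarray (Agilent 4x180K custom design, double-stranded 60-nt probes: 5' GC cap, 34-nt variable region, 24-nt constant primer region; full probe sequence given). Purified or IVT nuclear receptor:RXRα heterodimers (3:1 NR:RXRα, mostly 270:90 nM) or homodimers were incubated for 1 h in PBS with 2% milk and no ligand, then detected with Alexa488 antibodies. Fluorescence from o1-orientation probes (~5 replicates averaged) was converted to z-scores against 500 random hg19 background probes. Variable regions are seed direct-repeat (DR0–DR5) sites, all their single-nucleotide variants and half-site ablations.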
row,Sequence,PBM binding z-score
1,ATCGAAAGGTCGAGGGGAGTATAGAGAAAGGGAA,2.67
2,CGTCCAAGGTCAAGTTCAGTGAAAGAGACTCGAA,4.91
3,ATAATGAGGTTAAGATCAGGGAAACAGAATACAT,1.6
4,TGAATGAGGATATAAGATCAGGGAACGTTGCAAA,-0.113
5,ACCGAAAGGTCGTGAGGTGAGTATACAGAAAGGC,3.62
6,ACTAGCAGGCCAAGGGTCATTCAAGATTAGTCCG,3.49
7,CAAACTAGGTCATCGGAAGGTCAAAGTCCGCATG,5.72
8,GGAACGAGGACATTCGAGTTGATAGCATGGCGAT,0.922
9,CCTACTGGGCCATTAGGTCATTGATATCAACGTT,1.47
10,GCTAGCAGTCCATTTGGGTCACTCAATGACGGGC,0.562
11,GGAACGAGGGCATTCGAGTTTATAGCATGGCGAT,5.31
12,ATCTCTAGGTAAGCCTCAGTTCAGTGAAGAACGC,0.546
13,CGAACTAGGTCATCCACGACAGTGAATACATTGA,2.18
14,CCTCGGAGGACAACAGGAGGTCAGAGCCGCCAGA,1.58
15,GCAGACAGGTGAAACGCAGGTAACTCACGGTGGC,-0.56
16,GATACAGGGTCAGCTAAAGGCCAGAGTATGGAAA,3
17,GCTAGTTGGTCAGTAAAAGTTCACACACCGGTCG,2.55
18,CGAACGAGGGCATGAGTTGATACCAAATGCCGAT,1.83
19,ATCGAAAGGTCGAAGTGAGTATAGAGAAAGGGAA,2.7
20,AGTCAAAGATCACTAGGTAACGTAAGATTCAGCT,-0.124

row,Sequence,PBM binding z-score
1,TCAGACAGGTGAAGGTAACTCAAGTACGCAGTCG,1.12
2,CCTTACGGGTCAAGGTGATAGCACGGGTGGTACG,2.92
3,TCTAGCAGACCAGAGGGTCACTCAAGAGGTACGG,1.08
4,AGAATGACGTTATTAAGATCAGGGAATTGCGGTC,-0.00436
5,CGAACTAGGTCAGTACAGGACAGTGAAGGATGAT,0.713
6,CCTTACGGGTCAAGGATATAGCACGGGTGGTACG,2.65
7,ACTATTAGTTGACTTACGGCAACCGATACGACGC,0.0942
8,TCATATAGGTACACAGGTGAAAGTCCGTAAGTTA,1.32
9,ATAAGTAGGTTACATCCGGGTCATTCAGGCTATG,4.06
10,TCTCTGAGGACACGAAGGTCAGAGCTTTCCAGAG,2.6
11,CCAGACAGGTTAGAAGGTAACTCAGCCTCGATTA,0.114
12,CAGCCTAGGTCAGGGGCAGTATAGGAGGAACGTT,0.806
13,CTACCAAGGTGACCAAGGTCGTTGATTACTATTC,5.32
14,CAGCCTAGGTCAGGGCCGGTATAGGAGGAACGTT,0.178
15,CGAACTGGGTCATCCAGGACAGTGAATACATTGA,4.54
16,CCTAGCAGGCTAATCTGGGTCACTCAAGGCTTGA,0.385
17,TCTAGTTGATCAAAGGTCACACACTCGAAATGCG,5.05
18,GCGACTGGGGCTAAGCAGGTTACCATAAGGTTGG,-0.0992
19,TCTATTAATTGATTAGGGCAACCGAAACAGCGGA,0.405
20,GCTGCTAGGGCAGGTTGGTCAGCTAACGGGTACG,-0.775

# Reference: the supplement of paper PMC6555819
